Source: PubChem
Most compounds without a hit are left out; they make up all but 7.3% or so of the library.
SNCA viab count – GF-AFC viability counterscreen for inhibitors of alpha-synuclein gene (SNCA) expression. HEK-293-SNCA-luc viability, GF-AFC fluorescence, 24 h. hit rate 0.12% among 150,000. Potency, µM (titrated, usually from 57.1 µM), inactives show at the highest dose activity change, negative = cytotoxicity, most hits filed as cytotoxic. AID 1671193, 2021;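 further: potency means the concentration at half of the fitted maximal effect; 0% = DMSO-treated cells and -100% = medium-only wells without cells; nearly all actives have a fitted effect of over 30% in size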
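HEK-293-SNCA-luc cells (1500/well) plated 24 h, then exposed 24 h to a dilution series; GF-AFC added 30 min at 37C, fluorescence 405/540 nm; normalised to medium-only and DMSO wells, Hill fit.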
3T3 cytotox – Cytotoxic Profiling in NIH 3T3 Cell Line of Diverse Libraries Using Quantitative High-Throughput Screening; Potency, µM (highest dose often 96.7 µM), inactives show at the highest dose activity change, negative = cytotoxicity, usual class: inhibitors; AID 1345082, 2018; hit rate 4.3% among 94,000; NIH 3T3 viability, CellTiter-Glo ATP luminescence, 48-72 h; further: potency means the concentration at half of the fitted maximal effect; nearly all actives have a fitted effect of over 55% in size
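First NIH 3T3 cells are plated at 400 cells/well; next compound is pinned in; then plates incubate 48 or 72 hr at 37 °C; finally CellTiter-Glo is added and luminescence read after 10 min.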
IP6K1 inh – Primary qHTS assay for small molecule inhibitors of Inositol hexaphosphate kinase 1 (IP6K1); activity change, % (series mostly up to about 58 µM); Inositol hexakisphosphate kinase 1 (Homo sapiens), Q92551; IP6K1 kinase, ADP-Glo luminescence, 2 h; stronger effect = lower value; AID 1645851, 2021; hit rate 0.81% among 140,000; in the data active means activity change below about -25%
Target sequence (Q92551 whole entry, looked up): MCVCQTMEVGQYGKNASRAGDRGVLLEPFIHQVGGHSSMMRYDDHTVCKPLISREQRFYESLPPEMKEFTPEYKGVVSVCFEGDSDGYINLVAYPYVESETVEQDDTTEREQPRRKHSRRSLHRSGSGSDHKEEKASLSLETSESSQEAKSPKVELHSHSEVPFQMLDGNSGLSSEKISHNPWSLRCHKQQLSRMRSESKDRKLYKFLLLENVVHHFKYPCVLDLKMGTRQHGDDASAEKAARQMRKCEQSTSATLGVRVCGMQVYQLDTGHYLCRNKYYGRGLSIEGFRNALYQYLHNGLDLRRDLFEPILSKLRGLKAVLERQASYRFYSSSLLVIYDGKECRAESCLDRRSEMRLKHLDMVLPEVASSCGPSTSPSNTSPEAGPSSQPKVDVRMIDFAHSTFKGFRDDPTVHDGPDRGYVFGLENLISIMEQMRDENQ
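ADP-Glo luminescence measures ADP made by human IP6K1 during a 2 h RT reaction with ATP/IP6 (mix at 1.3 mM/130 uM); top library doses 57.5 and 19.1 uM final.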
HEK293 tox – Cytotoxic Profiling in HEK 293 Cell Line of Diverse Libraries Using Quantitative High-Throughput Screening. AID 1345083, 2018. hit rate 6.6% among 94,000. Potency, µM (doses to about 115 µM), inactives show top-dose activity change, negative = cytotoxicity, hits mostly inhibitors. HEK 293 viability, ATP luminescence (CellTiter-Glo), 48-72 h; further: potency means the concentration at half of the fitted maximal effect; nearly all actives have a fitted effect of over 60% in size
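qHTS cytotoxicity; HEK 293, 250 cells/well; compound pinned; 48 or 72 hr, 37 degree Celsius, 5% CO2, 95% humidity; CellTiter-Glo, 10 min RT; luminescence (ATP).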
Luciferase inh – Firefly luciferase inhibition profiling of diverse chemical library using quantitative high-throughput screening | Luciferin 4-monooxygenase (Photinus pyralis), P08659 | purified P. pyralis luciferase, luminescence, biochemical | Potency, µM (highest dose often 115 µM), most hits filed as inhibitors | hit rate 2.5% among 76,000 | AID 1347043, 2019; further: potency means the concentration at half of the fitted maximal effect; nearly all actives have a fitted effect of over 65% in size
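FLuc 10nM, D-luciferin 10uM, ATP 10uM, Mg acetate 10mM, Tris acetate pH 7.5, Tween/BSA; cpd qHTS; enzyme added last; CCD luminescence.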
SNCA expr inh – Primary qHTS assay for inhibitors of alpha-synuclein gene (SNCA) expression; HEK-293 SNCA-luciferase knock-in, luminescence, 24 h; Potency, µM (highest dose often 57.2 µM), without a hit: at the top dose activity change, negative = inhibition, usual class: inhibitors; hit rate 0.17% among 140,000;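 further: potency means the concentration at half of the fitted maximal effect; plate controls were DMSO cells for no effect and cell-free wells for full effect; nearly all actives have a fitted effect of over 45% in size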
Numbers without * were called inactive; i = inactive; ? = inconclusive; . = not tested or not shown; [ ] = dose if it differs, or a comment. Unless noted, the call rests on the fitted dose curve; in most records, active means well fitted curve in the direction sought with a large enough effect; inconclusive means small, poorly fitted or top-dose-only effect, or another doubt; inactive means no such curve, though single readings can be large; an effect the other way counts as inactive or inconclusive. Unless noted, on the % scale 0 is the no-effect control and ±100 the full control effect.

SMILES | SNCA viab count | 3T3 cytotox | IP6K1 inh | HEK293 tox | Luciferase inh | SNCA expr inh
CC(C)NC(=O)N1CCOC2(CCN(C(=O)Cc3ccc(O)cc3)CC2)C1 | -14.5% | i | -9.2 | i | . | ?
Cc1nn(-c2ccc(C(F)(F)F)cc2)c(C)c1[C@@H]1C=C[C@@H](NC(=O)Nc2ccccc2)C1 | ? | 31.6µM* | -10.6 | 50.1µM* | 12.6µM* | 13.0%[87.6 µM]
C#CCNC(=O)C1CCN(c2nccc(Nc3ccc(OC)cc3)n2)CC1 | -13.7%[12.5 µM] | ? | 10.1 | ? | . | 8.3%
FC(F)(F)c1cccc(C2=NOC3(CCN(Cc4ccccc4)C3)C2)c1 (centres undefined) | 4.9% | ? | 6.8 | 44.7µM* | . | -4.3%
CNC(=O)c1cn2cc(-c3ccc(OC)cc3)sc2n1 | -26.3%[87.6 µM] | 100µM* | -5.7 | 70.8µM* | . | -49.5%[87.6 µM]
COc1cccc(-c2ccc(CN3CCCC(NC(=O)c4ccccc4C)C3)cc2)c1 (centres undefined) | -12.6% | 39.8µM* | 11.6 | 22.4µM* | . | 59.5%
CCOC(=O)C1CCN(C(=O)C2CCc3nnc(C4CC4)n32)CC1 (centres undefined) | 4.1%[12.5 µM] | -5.7% | 7.3 | -6.5% | . | 6.7%
COCC(=O)N[C@H]1CO[C@H]2[C@@H]1OC[C@@H]2Nc1nccc(-c2cccc(F)c2)n1 | -3.9%[87.6 µM] | ? | -4.6 | 100µM* | i | 21.5%[87.6 µM]
C=CCOc1c(OC)ccc2c1CN(C1CC1)C(=O)CCN2C[C@@H](O)COCc1ccccc1 | . | ? | -7.3 | ? | . | .
Cc1ncsc1CN1C(=O)CO[C@H](c2ccc(NC(=O)c3ccccc3)cc2)[C@H]1CO | 12.0% | -23.1% | 4.9 | -28.0% | i | 9.1%
COc1cccc(NC(=O)c2cc3c(n2C)CCN(Cc2ccc(F)cc2)C3)c1 | -9.0% | -13.6% | -12.0 | -11.7% | i | 0.6%
COCCN1C(=O)CS(=O)C12CCN(C(=O)c1cccc3[nH]ccc13)CC2 (centres undefined) | 7.7% | 0.8% | 7.6 | ? | i | 13.7%
CN1CCN(C(=O)c2ccc3nc(-c4ccccn4)oc3c2)CC1 | 0.9% | -6.3% | 0.3 | i | . | -2.3%
CC(C)NC(=O)c1ccccc1OCC1CCCN(CC2=Cc3ccccc3OC2)C1 (centres undefined) | ? | ? | -11.8 | 35.5µM* | i | -19.6%
COc1ccccc1Nc1ccnc(N2CCN(C(=O)c3ccccc3C)CC2)n1 | -18.1% | ? | 14.9 | 44.7µM* | . | -14.0%
Oc1cccc(-c2cc(-c3ccncc3)c3cncn3c2)c1 | 5.3%[87.6 µM] | ? | -23.2 | ? | i | -10.2%[87.6 µM]
Cc1noc2c(NC3CCN(C)CC3)cc(-c3cccc(C(F)(F)F)c3)nc12 | -11.1%[87.6 µM] | ? | -5.7 | 39.8µM* | i | 29.7%[87.6 µM]
C=CCNC(=O)N[C@H]1CCN2C(=O)c3ccc(Cl)cc3NC(=O)[C@@H]2C1 | -14.9%[87.6 µM] | 31.6µM* | -1.7 | ? | i | ?
Cc1nc(CN2Cc3nc(-c4cc5ccccc5o4)ccc3OCC2=O)cs1 | -14.8%[87.6 µM] | ? | -10.5 | 63.1µM* | ? | ?
CN(c1ccccc1)c1cc(=O)c2ccnc(NCCc3ccccn3)c2o1 | 1.8%[87.6 µM] | 25.1µM* | -3.5 | ? | i | 2.1%[87.6 µM]
CC1(C)CC2CC(C)(CN2C(=O)CC(c2ccccc2Cl)c2c[nH]c3ccccc23)C1 (centres undefined) | -16.8% | ? | -3.9 | 25.1µM* | i | -24.2%
CC(C)c1nc2ccccc2n1CC(=O)N1CC[C@](C)(O)[C@@H](O)C1 | -1.9% | 1.2% | 4.8 | -1.9% | i | 0.4%
